# Records with an inconclusive call do not appear. Calls of active or inactive are those of the source. Rule for the calls: active = hit-call score of the fitted dose curve at least 0.9, where 1 is the maximum; inconclusive = response in the unintended direction; inactive = score below 0.9.
# Tested on: not listed separately
# Assay: ACEA_AR_agonist_AUC_viability: ACEA Biosciences xCELLigence Real-Time Cell Analysis on Androgen Receptor Agonism for Viability (AID 2283775);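 for AC50: viability read 80 hours after compound addition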
# Outline: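 22Rv1 cells; impedance growth kinetics; 8-pt 1:4 dilutions from 100 uM top final, ≤0.5% DMSO; n = 2; 80 h read; AUC viability, loss-of-signal vs DMSO.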
Compound,outcome,AC50
COCCl,inactive,
CC(C)O.CC(C)O.OCCN(CCO)CCO.OCCN(CCO)CCO.[Ti],inactive,
O=C(NC(=O)c1c(F)cccc1F)Nc1cc(Cl)c(OC(F)(F)C(F)C(F)(F)F)cc1Cl (configuration not stated),,5.54 µM (active)
CC(=Cc1ccccc1)[N+](=O)[O-],,13.5 µM (active)
O=S1OC[C@@H]2[C@H](CO1)[C@]1(Cl)C(Cl)=C(Cl)[C@@]2(Cl)C1(Cl)Cl (some centres not stated),inactive,
Cc1cc(Cl)ccc1OCCCC(=O)O,inactive,
Oc1cc(Cl)c(Cl)cc1Cl,,64.8 µM (active)
CNC(=O)O/N=C/C(C)(C)S(C)(=O)=O,inactive,

# Tested on: not listed separately
# Assay: ACEA_ER_AUC_viability: ACEA Biosciences xCELLigence Real-Time Cell Analysis on Estrogen Receptor Agonism for Viability (AID 2283782);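 note: hit means loss of impedance signal meaning reduced cell growth or viability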
# Outline: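 Viability endpoint: reduced impedance area under the curve relative to DMSO, recorded by real-time electrode sensing over ~80 h of continuous exposure. Duplicate plates of T47D in hormone-depleted medium; eight concentrations, 1:4 dilutions, 100 uM maximum.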
Compound,AC50,outcome
O=C=Nc1ccc(Cl)cc1,29.9 µM (active),
CC(C)[C@H](C(=O)OC(C#N)c1cccc(Oc2ccccc2)c1)c1ccc(OC(F)F)cc1 (some centres not stated),38 µM (active),
COCCl,,inactive
Nc1cccnc1,,inactive
CC1(C)[C@H](C(=O)O[C@H](C#N)c2cccc(Oc3ccccc3)c2)[C@@H]1/C=C(\Cl)C(F)(F)F,42.5 µM (active),
O=[N+]([O-])c1ccc(Nc2ccccc2)cc1,,inactive
O=S(=O)(C(Cl)(Cl)Cl)C(Cl)(Cl)Cl,5.21 µM (active),
CCN(CC)C(=O)C(Cl)=C(C)OP(=O)(OC)OC,25.8 µM (active),
CCOC(=O)C(SP(=S)(OC)OC)c1ccccc1 (configuration not stated),,inactive
O=C(NC(=O)c1c(F)cccc1F)Nc1cc(Cl)c(OC(F)(F)C(F)C(F)(F)F)cc1Cl (configuration not stated),50 µM (active),
CC(=Cc1ccccc1)[N+](=O)[O-],11.5 µM (active),
Cc1cccc(OP(=O)(Oc2cccc(C)c2)Oc2cccc(C)c2)c1,17.3 µM (active),
O=[N+]([O-])c1cccc2ccccc12,,inactive
Cc1ccc(CCl)cc1,40.7 µM (active),
CC(C)(COCC1CO1)COCC1CO1 (configuration not stated),29.9 µM (active),
C=C(C)C(=O)OCC(CC)CCCC (configuration not stated),,inactive
O=C/C(Cl)=C(/Cl)C(=O)O,73.9 µM (active),
CN(C1CCCCC1)C1CCCCC1,68.6 µM (active),
c1ccc(-c2cccc(-c3ccccc3)c2)cc1,24.4 µM (active),

Compound,AC50,outcome
O=C(Cl)OCCOCCOC(=O)Cl,,inactive
O=S1OC[C@@H]2[C@H](CO1)[C@]1(Cl)C(Cl)=C(Cl)[C@@]2(Cl)C1(Cl)Cl (some centres not stated),50 µM (active),
O=[N+]([O-])c1cc([As](=O)(O)O)ccc1O,,inactive
CCCCCCCCCCBr,,inactive
Nc1nc(N)nc(Cl)n1,,inactive
CCOc1cc(C=O)ccc1O,,inactive
CCCCC(CC)COC(=O)Cl (configuration not stated),,inactive
C1CN2CCN1CC2,,inactive
O=c1oc2ccccc2c(O)c1C(CC(O)c1ccc(-c2ccc(Br)cc2)cc1)c1ccccc1 (configuration not stated),22.7 µM (active),
Brc1ccc(Br)cc1,,inactive
Oc1cc(Cl)c(Cl)cc1Cl,,inactive
O=C(CCl)NCO,,inactive
O=CCCl,10.3 µM (active),
Oc1c(Br)cc(Br)cc1Br,,inactive
OC[P+](CO)(CO)CO,50 µM (active),
CC(C=O)Cc1ccc2c(c1)OCO2 (configuration not stated),,inactive
CCCCC(CC)C(=O)Cl (configuration not stated),,inactive
CNC(=O)O/N=C/C(C)(C)S(C)(=O)=O,,inactive
O=NN1CCCCCCC1,,inactive

# Biological target: AR (gene 367) (UniProt P10275)
# Sequence (P10275 whole entry, looked up): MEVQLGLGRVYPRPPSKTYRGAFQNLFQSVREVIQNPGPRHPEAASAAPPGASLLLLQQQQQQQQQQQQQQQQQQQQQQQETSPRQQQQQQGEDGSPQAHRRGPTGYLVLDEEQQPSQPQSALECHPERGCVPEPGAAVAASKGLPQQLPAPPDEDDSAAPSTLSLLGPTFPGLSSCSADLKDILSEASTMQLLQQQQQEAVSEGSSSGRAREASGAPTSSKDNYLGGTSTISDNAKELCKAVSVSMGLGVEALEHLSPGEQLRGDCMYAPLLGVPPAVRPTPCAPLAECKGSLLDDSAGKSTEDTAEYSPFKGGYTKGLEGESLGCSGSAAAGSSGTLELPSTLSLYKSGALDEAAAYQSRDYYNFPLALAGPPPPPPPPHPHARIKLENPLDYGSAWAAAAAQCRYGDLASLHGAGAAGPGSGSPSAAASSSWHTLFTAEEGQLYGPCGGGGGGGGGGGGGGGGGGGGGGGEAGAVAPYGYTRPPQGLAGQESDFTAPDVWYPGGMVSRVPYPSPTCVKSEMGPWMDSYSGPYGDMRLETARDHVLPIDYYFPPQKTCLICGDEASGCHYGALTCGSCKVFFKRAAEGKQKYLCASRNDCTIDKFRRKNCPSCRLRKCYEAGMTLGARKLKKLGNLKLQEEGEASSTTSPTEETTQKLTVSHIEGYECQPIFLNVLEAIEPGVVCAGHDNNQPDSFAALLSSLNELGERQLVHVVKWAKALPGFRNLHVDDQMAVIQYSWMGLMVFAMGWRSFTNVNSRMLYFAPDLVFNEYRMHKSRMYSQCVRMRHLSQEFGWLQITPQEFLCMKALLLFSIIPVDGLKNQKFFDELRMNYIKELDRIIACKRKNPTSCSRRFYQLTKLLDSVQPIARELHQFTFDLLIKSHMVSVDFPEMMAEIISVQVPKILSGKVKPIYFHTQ
# Assay: ACEA_AR_antagonist_80hr: ACEA Biosciences xCELLigence Real-Time Cell Analysis on Androgen Receptor Antagonism for Proliferation (AID 2283787);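 note: 22Rv1 human prostate cancer cells with growth followed by electrical impedance; hits lower the impedance growth signal relative to DMSO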
# Outline: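 Impedance-based real-time growth of 22Rv1 prostate cells, read 80 h after dosing. Eight concentrations, 1:4 series, top 100 uM final (0.5% DMSO), n = 2; signal decrease scored against DMSO.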
Compound,outcome,AC50
COCCl,inactive,
O=C(NC(=O)c1c(F)cccc1F)Nc1cc(Cl)c(OC(F)(F)C(F)C(F)(F)F)cc1Cl (configuration not stated),,6.32 µM (active)
CC(=Cc1ccccc1)[N+](=O)[O-],,6.33 µM (active)
O=S1OC[C@@H]2[C@H](CO1)[C@]1(Cl)C(Cl)=C(Cl)[C@@]2(Cl)C1(Cl)Cl (some centres not stated),inactive,
Cc1cc(Cl)ccc1OCCCC(=O)O,inactive,
CNC(=O)O/N=C/C(C)(C)S(C)(=O)=O,inactive,

# — PubChem BioAssay (EPA / NIEHS)
